From PubChem BioAssay AID686971 (National Center for Advancing Translational Sciences (NCATS), 2013)
Out of some 360,000 compounds screened, about 7,500 (2.1%) were called active. A call without a number means that no potency is given here. About 8% were inconclusive and are not listed. The full list was thinned out, with actives kept by preference. A number with no mark means an inactive call. Calls come from the whole dose curve; as a rule, active = well fitted cell-killing curve with a large enough effect; inconclusive = small, poorly fitted or top-dose-only effect, or effect the other way, or another doubt; inactive = no such curve, though single readings can be large or run the other way.

Assay: qHTS for induction of synthetic lethality in tumor cells producing 2HG: qHTS for the HT-1080-IDH1KD cell line
Conditions: HT-1080 IDH1 knockdown viability, ATP luminescence, 48 h; series mostly up to 46.1 µM
How it was run: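 In this qHTS, HT-1080 cells depleted of IDH1 are exposed for 48 h at 37 °C to compound titrations. Toxicity is scored from CellTiter-Glo luminescence, with DMSO as full viability and medium alone as none.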
Potency is the fitted concentration of half-maximal effect.

| Structure (SMILES) | Potency | activity, negative = toxicity |
| --- | --- | --- |
| CC1(C)CCSC(/C=C/c2ccccc2)=N1 | 25.9 µM (active) |  |
| Cn1c(CCN2CCN(c3ccccn3)CC2)nc2cc(NS(=O)(=O)c3ccc(F)cc3)ccc21 | inactive |  |
| O=C(NC(Nc1nc2ccc([N+](=O)[O-])cc2s1)(C(F)(F)F)C(F)(F)F)c1ccccc1 | 5.17 µM (active) |  |
| Cc1c(C(=O)N2CCCc3ccccc32)sc2nc(-c3ccccc3)cn12 | inactive |  |
| Cc1ccc(Cc2c(-c3ccc(C)cc3)nc3c4ccccc4ccn23)cc1 | inactive |  |
| O=C(Nc1ccccc1Cl)/C(Cl)=C(\Cl)S(=O)c1ccccc1 (stereo not drawn) | 6.51 µM (active) |  |
| COc1ccc(CCNC(=O)Cc2ccc(C)cc2)cc1OC | inactive |  |
| O=C(COC(=O)c1ccc(S(=O)(=O)N2CCCCCC2)cc1)Nc1ccccc1C(F)(F)F | inactive |  |
| O=C(Nc1cnn(Cc2ccc(Cl)cc2)c1)C1CCCC1 | inactive |  |
| CC1(C(=O)NS(=O)(=O)c2ccc(C#N)cc2)CCN1C(=O)CC1CCCC1 (stereo not drawn) | inactive |  |
| O=C(CCCn1c(=O)[nH]c2cc(Cl)ccc2c1=O)NCCN1CCN(c2ccccc2)CC1 | inactive |  |
| O=C(NCC(O)c1nc2ccccc2[nH]1)c1ccc(Br)cc1 (stereo not drawn) | inactive |  |
| CCOC(=O)N1CCN(S(=O)(=O)c2ccc(OC)cc2)CC1 | inactive |  |
| Cc1cccc(C=CC(=O)c2ccc(Cl)cc2)c1 | inactive |  |
| CC1Cc2[nH][nH]c(=O)c2C(C2CC2)O1 (stereo not drawn) | inactive |  |
| CS(=O)(=O)c1cccc(-c2ccc3nncn3c2)c1 | inactive |  |
| CCS(=O)(=O)Nc1ccc(C2=NN(C(C)=O)C(c3cccs3)C2)cc1 (stereo not drawn) | 16.4 µM (active) |  |
| COc1cccc(NC(=O)c2nn(C34CC5CC(CC(C5)C3)C4)cc2[N+](=O)[O-])c1 | inactive |  |
| COc1cccc(OCC(=O)NCCS(=O)(=O)N2CCN(c3ccccc3)CC2)c1 | inactive |  |
| COc1ccc(NC(=O)/C(C#N)=C\c2cc(OC)c(OCc3ccc(C(=O)O)cc3)cc2Br)cc1 | inactive |  |
| C[C@H](CO)N1C[C@H](C)[C@@H](CN(C)Cc2ccc3c(c2)OCO3)OCc2cnnn2CCCC1=O | inactive |  |
| Cc1cc(C)nc(SCc2ccccc2C#N)n1 | inactive |  |
| Cc1ccc(S(=O)(=O)NN=C2CC(C)(C)CC(=O)C2(C)C)cc1 | inactive |  |
| CCCc1c(C)nc2scc(-c3ccc(Cl)cc3)n2c1=O | inactive |  |
| O=C(N=C1SC2CS(=O)(=O)CC2N1Cc1ccccc1)c1ccccc1 (stereo not drawn) | inactive |  |
| CN(C)C(=O)c1cccc(-c2cnc3c(NC=O)cc(-c4ccc(F)cc4)cn23)c1 | 23.1 µM (active) |  |

| Structure (SMILES) | Potency | activity, negative = toxicity |
| --- | --- | --- |
| Cc1ccc2cccc([N+](=O)[O-])c2n1 | inactive |  |
| O=Cc1cn(CCOc2ccc(F)cc2)c2ccccc12 | inactive |  |
| COc1cc(CN2CCC(n3nccc3NC(=O)CCCc3ccccc3)CC2)ccc1O | inactive |  |
| O=C1NC[C@H](CCCCN2C[C@H](Cc3ccc(O)cc3)N(CCc3ccccc3)C(=O)C2=O)N(CCc2ccccc2)C1=O | inactive |  |
| Cn1cccc1/C=N/NC(=O)c1ccc(OC(F)(F)C(F)F)cc1 | inactive |  |
| CC(C)c1cc(Cn2c3ccccc3c(=O)n2C(C)Cn2cc(C3CC3)nn2)on1 (stereo not drawn) | inactive |  |
| CCCNC(=O)C1(C)CCN(C(=O)c2cc(F)ccc2C)C1 (stereo not drawn) | inactive |  |
| Cc1sc2nc(SCC(N)=O)n(C)c(=O)c2c1C | inactive |  |
| NC(c1csc(NC(=O)Nc2cccc(C(F)(F)F)c2)n1)C1CCCCC1 (stereo not drawn) | 14.6 µM (active) |  |
| CC(C)(C)c1ccc(C(=O)NCCn2c(N)c(C#N)c3nc4ccccc4nc32)cc1 | 16.4 µM (active) |  |
| COc1ccc(CN2C(=O)C(CC(=O)NCc3cccc4ccccc34)CC(C(=O)N3CCOCC3)=C2C)cc1 (stereo not drawn) | inactive |  |
| COc1ccc(OCC(O)CN(C)C(=O)C(C)Oc2ccccc2)cc1 (stereo not drawn) | inactive |  |
| Cc1nc2nc(CSc3nc4ccccc4s3)cc(=O)n2[nH]1 | inactive |  |
| CN(C)CCNC(=O)c1cccc(-c2cnc3c(NC=O)cc(-c4cccc(C(F)(F)F)c4)cn23)c1 | 18.4 µM (active) |  |
| CC(=O)Nc1ccc(NC(=O)COC(=O)c2ccccc2C(=O)c2ccccc2)cc1 | inactive |  |
| CC1=CC(C)(C)NC(=S)N1NC(=O)c1ccccc1Cl | inactive |  |
| O=C(NCc1ccccc1)C1c2ccccc2OCC(=O)N1C1CC1 (stereo not drawn) | inactive |  |
| Cc1ccc(C(=O)Nc2ccc(NC(=O)c3cccs3)cc2)c(C)c1 | 16.4 µM (active) |  |
| COc1ccc(-c2cc(C)nc3nc(N)nn23)cc1 | inactive |  |
| C[C@H]1CN([C@@H](C)CO)C(=O)c2cc(C3=CCCCC3)cnc2O[C@@H]1CN(C)C(=O)Cc1ccccc1 | inactive |  |
| CCCCn1nnnc1C(c1ccccc1)N1CCN(c2ccccc2OC)CC1 (stereo not drawn) | inactive |  |
| CCOC(=O)c1c(NC(=O)COC(=O)c2ccc(S(=O)(=O)C(F)F)cc2)sc(C(=O)N(C)C)c1C | inactive |  |
| Cc1ccn(CC(=O)NC2CCCN(Cc3ccccc3F)C2)n1 (stereo not drawn) | inactive |  |
| COC(=O)C1(C(=O)OC)C[C@H](c2ccccc2)N(Cc2ccccc2OC)[C@@H]1c1ccccc1 | inactive |  |
| CCCCN1C(=O)C(CC(=O)NCc2cccs2)CC(C(=O)N2CCOCC2)=C1C (stereo not drawn) | inactive |  |
| CCc1nc2c(OCC(=O)C(C)(C)C)cccn2c1N(C)C(=O)c1ccccc1F | inactive |  |

| Structure (SMILES) | Potency | activity, negative = toxicity |
| --- | --- | --- |
| COc1ccc(-c2nnc(NC(=O)CS(=O)(=O)c3ccc(Cl)cc3)o2)c(OC)c1 | inactive |  |
| COc1ccc(N)cc1NC(=O)CN1CCOCC1 | inactive |  |
| Nc1ncnc2c1ncn2[C@@H]1O[C@H](C(=O)N2CCCN(Cc3ccccc3F)CC2)[C@@H](O)[C@H]1O | inactive |  |
| CC1=C(C(=O)N2CCOCC2)CC(CC(=O)NCCCN(C)C)C(=O)N1Cc1ccc(C(C)(C)C)cc1 (stereo not drawn) | inactive |  |
| C[C@H](O)[C@@H]1C(=O)N2CCc3c([nH]c4ccccc34)[C@@H]2C[C@@H]1N(C)C(=O)Nc1ccc(F)cc1 | inactive |  |
| CCCCc1ccc(S(=O)(=O)NC(=O)C2(C)CCN2C(=O)c2c(C)noc2C)cc1 (stereo not drawn) | inactive |  |
| S=C(NCCCc1ccccc1)Nc1ccc(Br)cc1 | 16.4 µM (active) |  |
| Cc1ccc2nc(Nc3ccccc3O)nc(-c3ccccc3)c2c1 |  | -0.715% [at 9.24 µM] |
| CN(C)C1CN(Cc2cn(Cc3ccccc3)nn2)S(=O)(=O)C1 (stereo not drawn) | inactive |  |
| O=c1c2sccc2nc(SCc2cc(=O)n3ccccc3n2)n1-c1ccc(Br)cc1 | inactive |  |
| Cc1ccccc1NC(=O)Cc1nc(COC(=O)C(C)(C)Oc2ccc(Cl)cc2)cs1 | inactive |  |
| CCCCCNC(=O)C1C(=O)Nc2ccccc2C(=O)N1C(C)(C)C (stereo not drawn) | inactive |  |
| O=C(NCc1ccccc1)C1c2ccccc2OCC(=O)N1CCCN1CCOCC1 (stereo not drawn) | inactive |  |
| COc1ccc(NC(=O)CN(C)C(=O)c2ccc(COc3ccccc3)o2)cc1 | inactive |  |
| N#Cc1c(NC(=O)C2CCCO2)sc2c1CCCCC2 (stereo not drawn) | inactive |  |
| O=C(O)C1CCCN1c1nc(Cl)ccc1[N+](=O)[O-] (stereo not drawn) | inactive |  |
| Oc1ccc(-c2nnc(Nc3ccccc3)c3ccccc23)cc1 | inactive |  |
| Cc1cccc(C)c1-n1nnnc1C1(C)CCC(=O)N1CCOc1ccccc1 (stereo not drawn) | inactive |  |
| Cc1cccc(-n2ncc(Cl)c(Cl)c2=O)c1 | 20.6 µM (active) |  |
| COc1ccc2c(c1)C(C)=CC(C)(C)N2C(=O)CNCc1ccc2c(c1)OCO2 | 8.91 µM (active) |  |
| O=C(/C=C/c1ccc([N+](=O)[O-])o1)NNC(=O)c1ccc(F)cc1 | 2.59 µM (active) |  |
| CCCC(=O)Nc1ccc2c(c1)nc1n2CCSC1 | inactive |  |
| O=C1COc2ccc(S(=O)(=O)Nc3ccc(OC(F)(F)F)cc3)cc2N1 | inactive |  |
| O=C(Nc1ccc(Br)cn1)c1ccc([N+](=O)[O-])o1 | 10.3 µM (active) |  |
| Cc1noc(C)c1NC(=O)N(C)C[C@@H]1Oc2cc(Br)ccc2S(=O)(=O)N([C@@H](C)CO)C[C@H]1C | inactive |  |
| Clc1ccc(-c2cc(C3CCNCC3)[nH]n2)c(Cl)c1 | 23.1 µM (active) |  |

| Structure (SMILES) | Potency | activity, negative = toxicity |
| --- | --- | --- |
| Cc1cc(=O)oc2cc(OCC3CC(c4ccccc4Cl)=NO3)ccc12 (stereo not drawn) | 0.447 µM (active) |  |
| C[C@H](CO)N1C[C@H](C)[C@@H](CN(C)C(=O)c2cccc(F)c2)Oc2cc(-c3cncnc3)ccc2S1(=O)=O | inactive |  |
| C/C(=N\NC(=O)c1cc(-c2ccc(O)cc2)nc2ccccc12)c1cccnc1 | inactive |  |
| Cc1ccc(S(=O)(=O)N2CCOCC2)cc1NC(=O)c1ccncc1 | inactive |  |
| Cc1cc2nc(-c3ccco3)c(Cc3cccc(F)c3)n2c(C)c1Br | 20.6 µM (active) |  |
| Cc1cc(C)nc(S/C=C/C(=O)c2ccccc2)n1 | 3.66 µM (active) |  |
| CN1OC[C@@H]2CN(S(=O)(=O)c3cccc4ccccc34)[C@H](c3ccc(N4CCCCC4)cc3)C[C@@H]21 | inactive |  |
| NC(CSC(c1ccccc1)(c1ccccc1)c1ccc(-c2ccccc2)cc1)C(=O)O (stereo not drawn) | inactive |  |
| C[C@H]1CN([C@@H](C)CO)C(=O)c2cc(-c3ccccc3F)cnc2O[C@H]1CN(C)C(=O)C1CCOCC1 | inactive |  |
| O=C(Cc1c(O)c2ccccc2[nH]c1=O)NCc1ccccc1 | inactive |  |
| CCCCC(O)C1=C[N+](=O)CC=C1 (stereo not drawn) | inactive |  |
| CCOC(=O)Cc1ncccc1C(=O)Nc1ccc(OC)cc1 | inactive |  |
| OCCCNc1nccc(-c2cc(Nc3cccc(Cl)c3)ncn2)n1 | inactive |  |
| O=C(O)c1ccccc1Cc1ccc(F)c2ccccc12 | inactive |  |
| CC(C)NC(=O)c1ccc(Cl)cc1Cl | inactive |  |
| CCc1nc(C)ccc1OCC(=O)N(CC)CC | inactive |  |
| O=C(Nc1ccon1)c1nc[nH]c1C(=O)NCc1ccccc1 | 2.59 µM (active) |  |
| Cc1ccc(C)c(CN2CCC(CNC(=O)Nc3ccc(C)c(F)c3)CC2)c1 | inactive |  |
| COc1ccc(-c2c(C#Cc3ccccc3)c3ccccc3n2C)cc1 | inactive |  |
| CN(C)CCNC(=O)/C(=C/c1cccc([N+](=O)[O-])c1)NC(=O)c1ccccc1 | inactive |  |
| COCCNC(=O)c1cc2c(Br)ccc(Br)c2nc1N | inactive |  |
| CC1(C(=O)NS(=O)(=O)c2ccccc2Cl)CCN1C(=O)c1cccc(F)c1 (stereo not drawn) | inactive |  |
| CCNC(=O)c1cc2c(c(-c3cccc(-c4cncnc4)c3)n1)[C@H](CCO)N(C(C)=O)C2 | inactive |  |
| O=[N+]([O-])c1ccc(C=Nc2ccc(Cl)cc2Cl)s1 | 11.2 µM (active) |  |
| CC(C)Nc1nc(NCCOc2ccccc2Cl)c2sccc2n1 | 16.4 µM (active) |  |
